GLP1R ag – activates the human GLP-1 receptor; AID 624172; P43220; Potency, µM (series often up to 45.6 µM), for the others: at the highest dose activation, hits mostly activators; HEK293 GLP-1R CRE-luciferase, luminescence, 4-6 h; cells express a hypersensitive GLP-1R form; actives 0.007% (n = 380,000); also: potency is read from the fitted curve at half-maximal effect; % of control where 0% means no effect
p53 reactivator – re-activators of mutant p53 | H1299 p53-A138V BP100-luciferase reporter, luminescence, 24 h | Potency, µM (highest dose often 92.2 µM), for inactives: top-dose activity change, positive = activation, hits mostly activators | actives 0.063% (n = 320,000) | AID 504706; also: potency is read from the fitted curve at half-maximal effect; % of control where 0% means no effect; nearly all actives have a fitted effect of over 45% in size
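H1299 (p53-null), stable ts p53-A138V + BP100-Luc; 1000 cells/well, Opti-MEM/10% FBS; cpd 4 pt, 1:5; 24 h, 37 deg C, 5% CO2; detection reagent 10 min RT; luminescence.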
GLP1R cytotox – cytotoxicity counter-screen for GLP-1 receptor inverse agonists; HEK293 cAMP-luciferase reporter cells, luminescence, 24 h; Potency, µM (highest dose often 38.3 µM), inactives show at the top dose activity change, negative = inhibition, hits mostly inhibitors; actives 0.13% (n = 410,000); AID 624418;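 also: loss of luciferase light is scored as toxicity; potency is read from the fitted curve at half-maximal effect; % is scaled to controls: 0 for no effect and ±100 for the full control effect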
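To flag toxic compounds, the library was rerun on cells for 24 hr at 37 deg C and 5% CO2. Viability-linked luminescence was captured 12 min after adding luciferase detection reagent.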
GLP1R inv ag – inverse agonists of human GLP-1 receptor; HEK293 GLP-1R CRE-luciferase, luminescence, 24 h; GLP-1R form is constitutively active; Potency, µM (doses to about 38.3 µM), without a hit: at the highest dose activity change, negative = inhibition, most hits filed as inhibitors; P43220; actives 1.6% (n = 410,000); also: potency is read from the fitted curve at half-maximal effect; % is scaled to controls: 0 for no effect and ±100 for the full control effect; nearly all actives have a fitted effect of over 55% in size
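GLP-1R inverse agonism mode: basal reporter luminescence in engineered HEK293 cells measured after one day of compound exposure at 37 deg C, with a 12 min room-temperature detection step.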
ClpP mod – qHTS Assay for Activators of ClpP. ATP-dependent Clp protease proteolytic subunit (Bacillus subtilis (strain 168)), P80244. purified B. subtilis ClpP, FRET peptide cleavage, 20 min. Potency, µM (highest dose often 57.5 µM), for the others: at the top dose activity change, negative = active. actives 1.9% (n = 340,000). AID 651965, 2013; active = well fitted falling curve with a large enough effect; inconclusive = small, poorly fitted or top-dose-only effect; inactive = no such curve, though single readings can be large or run the other way; also: potency is read from the fitted curve at half-maximal effect; the source files actives as falling curves though it sought activators and does not explain the sign; nearly all actives have a fitted effect of over 65% in size
Target sequence (P80244 whole entry, looked up): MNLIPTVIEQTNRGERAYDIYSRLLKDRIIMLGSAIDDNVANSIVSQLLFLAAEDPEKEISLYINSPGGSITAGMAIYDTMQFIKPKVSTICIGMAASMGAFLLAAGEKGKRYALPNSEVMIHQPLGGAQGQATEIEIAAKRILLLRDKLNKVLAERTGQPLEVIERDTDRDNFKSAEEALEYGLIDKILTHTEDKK
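Purified B. subtilis ClpP, 10 microg/mL final in Tris/HCl pH8 with KCl, BSA, glycerol and Tween-20, cleaved an Abz/nitrotyrosine-quenched decapeptide. Fluorescence (ex 320, em 430) was read at 0 and 20 min at room temperature. Delta was normalized to 5.8 microM ADEP and DMSO/no-enzyme controls.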
LDHA block – LDHA (human) enzyme inhibition; P00338; purified LDHA, NADH/diaphorase-resazurin fluorescence; hits give low values; actives 0.15% (n = 480,000); activity change, % (values are at about 110 or 230 µM); in the data active = activity change below about -30%; inconclusive = mostly about -25% to -30%;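 also: plate controls were DMSO wells for no effect and wells without enzyme for full effect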
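Enzyme activity of human lactate dehydrogenase 5 (2 nM; 0.06 mM NADH, 0.2 mM pyruvate, 5 min, RT) is measured via a resazurin/diaphorase fluorescence readout of residual NADH.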
* = called active by the depositor; ? = inconclusive; / = no result shown; ! = a repeat was not active; [ ] = dose if it differs, or a comment. Shown are actives, neighbours in structure and some others; about 2.9% of the full set was active somewhere. Unless noted, calls follow the shape of the dose curve; as a rule, active = well fitted curve in the direction sought with a large enough effect; inconclusive = small, poorly fitted or top-dose-only effect, or another doubt; inactive = no such curve, though single readings can be large; an effect the other way counts as inactive or inconclusive.

SMILES	GLP1R ag	p53 reactivator	GLP1R cytotox	GLP1R inv ag	ClpP mod	LDHA block
COc1ccc(S(=O)Cc2ccc(C(=O)N3CCN(c4cccc(C)c4C)CC3)o2)cc1 (centres undefined)	-5%	-1%	2%	7.1µM*!	0%	-1
O=C(Cc1nc(=O)c2ccccc2s1)Nc1ccccc1	4%	?	2%	4%	-1%	-6
CC(=O)Nc1sc2c(c1C(c1cccs1)N1CCOCC1)CCCC2 (centres undefined)	-3%	-6%	11%	6%	-3%	-4
COc1ccc(-c2csc(NC(=O)CSCC(=O)Nc3cc(C)on3)n2)cc1	-7%	16%	-13%	-1%	-1%	-6
CCn1c(=O)c(C(=O)CN(C)Cc2ccc(F)cc2)c(N)n(Cc2ccccc2)c1=O	-1%	10%	-17%	8.9µM*	/	-7
CC(C)(C)SCCNC(=O)/C=C/c1ccc(F)cc1	14%	?	-1%	-24%	1%	-3
CC(C)c1c(C(=O)N/N=C/c2c[nH]c3ccccc23)nnn1-c1nonc1N	2%	-8%	?	?	-6%	-10
CCCc1cc(C(=O)O)c2ccccc2n1	-15%	-1%	-1%	45%	-2%	-5
CCOC(=O)c1c(NCc2ccccc2)n[nH]c1C	15%	-9%	-3%[1.53 µM]	26%	1%	-5
CCOC(=O)c1nnn(CC(=O)N2N=C(c3cccc4ccccc34)CC2c2ccccc2)c1C(=O)OCC (centres undefined)	-3%	-2%	-12%	-19%	11µM*	-4
Cc1ccc(S(=O)(=O)N(CC(=O)Nc2cc(C)ccc2C)C(=O)N2CCN(C)CC2)cc1	-6%	-4%	12%	12%	-1%	-1
Cc1ccc2c(c1)C(C)(C)C1(/C=C/c3ccccc3F)NC(=O)CCN21 (centres undefined)	/	/	/	/	/	19
CCCc1cc(C(=O)N2CCCC(Cc3cccc(Cl)c3)(C(=O)OCC)C2)n(C)n1 (centres undefined)	6%	25%	-10%	11µM*	-1%	-1
CCc1ccc(-c2csc(NC(=O)C3CCCO3)c2C(=O)OC(C)C)cc1 (centres undefined)	-2%	4%	21%	1.3µM*	-28%	6
Cc1nnc(SCC(=O)Nc2ccc(OC(F)F)c(Cl)c2)n(N)c1=O	6%	-9%	2%	44%	1%	-36*
CCc1ccc2c(Cl)c(C(=O)N/N=C/c3c[nH]c4ccccc34)sc2c1	2%	1%	16%	-17%	25µM*	-5
CC1(C)C(C=C(Cl)Cl)C1C(=O)N(Cc1cccc(Cl)c1)C1CCS(=O)(=O)C1 (centres undefined)	-10%	11%	-9%	-36%	-1%	-4
Cc1[nH]c2ccccc2c1SCCNC(=O)c1ccc(Br)o1	3%	-14%	-21%	11µM*	-3%	-4
Cc1cc(C(=O)CSc2ccc(Cl)cc2)cc(C)c1OC(=S)N(C)C	5%	?	62%	?	-4%	-1
COc1ccc(/C=C2\C=Cc3ccccc32)cc1OC	/	/	/	/	1%	2
CCOC(=O)c1c(-c2ccc(-c3ccccc3)cc2)csc1NC(=O)CCN1CCOCC1	19%	-9%	88%	?	?	1

Screening results as filed in PubChem.
